Experimental data taken from PubChem BioAssay (NCATS).
Values joined by “and” are separate entries in the source; they are usually repeats but may differ in a detail not shown here. Identical values can stand only once. Unmarked numbers belong to inactive results. Results filed as inconclusive are left out. Active and inactive are the calls of the source. Unless noted, calls follow the shape of the dose curve; as a rule, active = well fitted inhibition curve with a large enough effect; inconclusive = small, poorly fitted or top-dose-only effect; inactive = flat fitted curve, though single readings scatter.

Key:
[1] = Drug repurposing screens with cells derived from glioblastoma tumor samples (AID 1345199); conditions: GBM patient neurospheres viability, ATP luminescence, 48 h; also: nearly all actives have a fitted effect of over 40% in size; also: potency is read from the fitted curve at half-maximal effect; as to activity, negative = cell killing: % is scaled to controls: 0 for no effect and ±100 for the full control effect
How it was run: (§1)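 Primary testing used CD133+ neurospheres from four GBM patients, seven concentrations, 48 h exposure and ATP-based viability; confirmation added three slower-growing patient lines.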

[2] = system: astro; experiment: as above; conditions: viability, ATP luminescence, 48 h; series mostly up to 45.9 µM
How it was run: as §1

[3] = target: Nuclear receptor subfamily 1 group I member 2 (Rattus norvegicus) (UniProt Q9R1A7); experiment: qHTS assay for small molecule activators of the rat pregnane X receptor (rPXR) signaling pathway (AID 651751; call rule not given here; also: 0% is about no effect); conditions: rPXR reporter cells, luciferase (One-Glo), 24 h
[4] = qHTS assay for small molecule activators of the human pregnane X receptor (PXR) signaling pathway (AID 720659; call rule not given here; also: 0% is about no effect); conditions: DPX-2 HepG2 CYP3A4-luciferase, 24 h; series mostly up to 92.3 µM
[5] = at 45.9 µM (top of the series), tumour line B
[6] = at 45.9 µM (top of the series), tumour line D
[7] = at 46 µM (top of the series), tumour line A
[8] = at 46.1 µM (top of the series), tumour line C

Chain of Nuclear receptor subfamily 1 group I member 2 (Rattus norvegicus) (Q9R1A7 whole entry, looked up): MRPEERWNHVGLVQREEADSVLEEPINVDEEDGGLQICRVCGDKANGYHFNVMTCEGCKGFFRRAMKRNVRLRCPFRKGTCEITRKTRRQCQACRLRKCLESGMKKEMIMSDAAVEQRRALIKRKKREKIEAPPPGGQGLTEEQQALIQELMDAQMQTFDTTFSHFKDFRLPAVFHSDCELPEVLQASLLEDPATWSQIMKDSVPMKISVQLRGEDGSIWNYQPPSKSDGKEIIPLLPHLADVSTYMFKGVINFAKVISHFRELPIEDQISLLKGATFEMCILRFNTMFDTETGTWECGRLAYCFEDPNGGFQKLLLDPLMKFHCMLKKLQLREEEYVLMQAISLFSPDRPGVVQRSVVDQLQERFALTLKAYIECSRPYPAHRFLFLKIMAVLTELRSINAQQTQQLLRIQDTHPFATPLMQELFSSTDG

Compound | activity, negative = cell killing [1, 5] | activity, negative = cell killing [1, 6] | activity, negative = cell killing [1, 7] | activity, negative = cell killing [1, 8] | Potency [2] | max response [3] | outcome [4] | Potency ([1]; tumour line A)
CN(CCO)CC(O)Cn1cnc2c1c(=O)n(C)c(=O)n2C (stereo unspecified) (tested in a mixture with another compound) | -0.373% | -10.7% | -23.5% | -30% | inactive | -1.56% | inactive | 
CC/C=C\C/C=C\C/C=C\CCCCCCCC(=O)O | 8.6% | -7.43% | -13.9% | 5.73% | inactive | -2.75% | inactive | 
CC(C)O | -6.9% | -24.5% | -15.4% | -14.2% | inactive | -7.02% | inactive | 
Nc1nccs1 | -17.5% | -10.5% | -20.4% | -24.6% | inactive | -2.21% | inactive | 
NCCN | -1.66% | -17.5% | -28.2% | 1.75% | inactive | 4.88% | inactive | 
CCCCC(CC)COS(=O)(=O)O (stereo unspecified) | -6.03% | -2.06% | -18.8% | -4.44% | inactive | 0.915% | inactive | 
C[C@H](CCC(=O)O)[C@H]1CC[C@H]2[C@@H]3CC[C@@H]4C[C@H](O)CC[C@]4(C)[C@H]3C[C@H](O)[C@]12C | -4.54% | 7.18% | -19.5% | -8.85% | inactive | -12.5% |  | 
Cc1ccc(S(=O)(=O)NCl)cc1 | -6.22% | 7.3% | -22.9% | -11.3% | inactive | -0.198% | inactive | 
c1ccc2ccccc2c1 | -9.97% | 9.45% | -4.53% | -18.3% | inactive | -1.58% and 3.23% |  | 
CC[C@H](CC[C@@H](C)[C@H]1CC[C@H]2[C@@H]3CC=C4C[C@@H](O)CC[C@]4(C)[C@H]3CC[C@]12C)C(C)C | -10.4% | -2.23% | -16.4% | -13.1% | inactive |  |  | 
CN1C(C(=O)Nc2ccccn2)C(=O)c2sc(Cl)cc2S1(=O)=O (stereo unspecified) | -14.7% | -14% |  | -4.03% | inactive |  |  | 
O=C(/C=C/c1cccc(F)c1)NC1CC1 | -18.1% | -4.02% |  | -17.9% | inactive |  |  | 
c1ccc2c(c1)OCC(CN1CCCCC1)O2 (stereo unspecified) | 0.315% | -10.7% |  | -13% | inactive |  |  | 
CCCCCCCCCCCCCCCCCC(=O)OCC(C)O (stereo unspecified) | -18.7% | -0.865% | -14.9% |  | inactive |  |  | 
COc1ccc2cc([C@H](C)CO)ccc2c1 | -14.5% | 4.49% |  | -21.2% | inactive |  |  | 
C[C@@H]1C[C@H]2[C@@H]3C[C@H](F)C4=CC(=O)C=C[C@]4(C)[C@@]3(Cl)[C@@H](O)C[C@]2(C)[C@H]1C(=O)COC(=O)C(C)(C)C | -18.4% | -9.89% |  | -26.7% | inactive |  |  | 
O=c1[nH]c(=O)n([C@H]2C[C@H](O)[C@@H](CO)O2)cc1/C=C/Br | -10.7% | -3.23% |  | -17.1% | inactive |  |  | 
CC(C)(C)C(=O)OCC(=O)[C@H]1CC[C@H]2[C@@H]3CCC4=CC(=O)CC[C@]4(C)[C@H]3CC[C@]12C | -7.01% | -7.34% |  | 0.589% | inactive |  |  | 
N#Cc1ccc2c(c1)N(CCCN1CCC(O)CC1)c1ccccc1S2 | -29.3% |  |  | 15.3% | inactive |  |  | 5.01 µM (active)
CC(C)C[C@@H](NC(=O)[C@@H](O)[C@H](N)Cc1ccccc1)C(=O)O | -12.5% | -2.21% |  | -22.2% | inactive |  |  | 
Oc1ccc(Cl)c2c1CCC2 | -12.8% | -3.41% |  | -12.7% | inactive |  |  | 
COc1ccc(-c2noc(CC(=O)O)c2-c2ccc(OC)cc2)cc1 | -13.4% | -6.66% |  | -18% | inactive |  |  | 
CC(C)CCC[C@@H](C)[C@H]1CC[C@H]2[C@@H]3CC[C@@H]4C[C@H](O)CC[C@]4(C)[C@H]3CC[C@]12C | -2.13% | -20.8% |  | -6.49% | inactive |  |  | 
[O]=[Bi][O]C(=O)[O][Bi]=[O] | -5.84% | -17.8% |  | 0.454% | inactive |  |  | 
OC[C@H]1O[C@@H](O[C@H]2[C@H](O)[C@@H](O)[C@H](O)O[C@@H]2CO)[C@H](O)[C@@H](O)[C@@H]1O | -9.2% | 6.26% |  | -13.5% | inactive |  |  | 
